Growth data for eight compounds are collected here from PubChem BioAssay (NCI).

Assay in all cases: NCI-60 one-dose screen, 48 h (100 = growth as untreated, 0 = no growth, -100 = all killed)
Conditions in all cases: 10 µM unless noted

Experiment [1] has as its system HCT-15 colon.
Experiment [2] relates to HT29 colon.
Experiment [3] concerns SNB-75 CNS.
Experiment [4] concerns SNB-19 CNS.
The subject of experiment [5] is U251 CNS.
In experiment [6] the test system is PC-3 prostate.
The subject of experiment [7] is SK-MEL-5 melanoma.
The subject of experiment [8] is UACC-62 melanoma.
Experiment [9] deals with LOX IMVI melanoma.
In experiment [10] the test system is SK-MEL-28 melanoma.
For experiment [11], the system named is SK-MEL-2 melanoma.
Experiment [12] concerns EKVX NSCLC.
Experiment [13] deals with SN12C renal.
Experiment [14] has as its system UO-31 renal.
The test system of experiment [15] is TK-10 renal.
Experiment [16] relates to ACHN renal.
Experiment [17] has as its system CAKI-1 renal.
In experiment [18] the test system is A498 renal.
Experiment [19] deals with MOLT-4 leukemia.
The test system of experiment [20] is CCRF-CEM leukemia.

The panel holds about 83,000 compounds, 20% with a hit somewhere; the sample as a whole holds those more often.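 Negative percent growth values reflect cell death: -40 means 40% of the cells present at the start died, and -100 means all died.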 A number with no mark means an inactive call. Active and inactive are the calls of the source. Rule for the calls: active = growth percent below 10; inactive = the rest.

On to `CC1(C)CC[C@]23CC[C@]4(C)[C@H](CC[C@@H]5[C@@]6(C)C/C(=C/O)C(=O)C(C)(C)[C@@H]6CC[C@]54C)[C@H]2[C@H]1OC3`, for which the growth in experiment [1] was 110%; in experiment [2], 100%; in experiment [3], 104%; in experiment [4], 98%; in [5], 105%; in experiment [6] it was 86.1%. The growth in experiment [7] is 101%; in experiment [8] it was 93%; in experiment [9] it was 90.8%; in [10] it was 107%; in experiment [11], 108%; in [12], 98.4%. For the same compound, the growth is 99.2% in experiment [13]; 85% in experiment [14]; 113% in [15]; 110% in experiment [16]; 91.1% in [17]; 105% in [18]. For the same compound, the growth in [19] is 97.7%.

`Cc1cc(=O)oc2cc(Oc3nc(Br)cn4c(Br)cnc34)ccc12`: the growth was 95.6% in [1]; 99.9% in experiment [2]; -2.07% (active) in experiment [3]; 74.6% in experiment [4]; 47.6% in experiment [5]; 82.1% in experiment [6]. In addition, the growth in [7] is 40.3%; in experiment [8], 85.2%; in experiment [9], 74.3%; in experiment [10] it was 104%; in [11], 78%; in experiment [12] it was 75.6%. For the same compound, the growth in [13] is 75.8%; in [14], 58.8%; in experiment [15] it was 114%; in [16] it was 65.8%; in [17], 95.7%; in experiment [18], 97.4%. The values for the growth in [20] and in [19] were 106% and 87.5%, respectively.

On to `CCCCCc1ccc(S(=O)(=O)Nc2cc(-c3csc(NC(C)=O)n3)ccc2N2CCN(C)CC2)cc1`, for which the growth in experiment [1] is 4% (active); in experiment [2] it was 5.9% (active); in experiment [3] it was 37.3%; in [4], 74.6%; in experiment [5], 12.2%; in experiment [6], 41.2%. Further, the growth was 30.2% in experiment [7]; -56.2% (active) in experiment [8]; -95.4% (active) in experiment [9]; -80.2% (active) in experiment [10]; 81.3% in experiment [11]; 78.2% in experiment [12]. Besides, the growth in [13] is 61.4%; in experiment [14], 49.4%; in experiment [15] it was 99.3%; in [16] it was 54.6%; in experiment [17] it was 64.1%; in experiment [18], 66.2%. In addition, the growth in experiment [19] was 12.4%.

On to `Cc1c(O)cc(-c2cnc(N/N=C/c3ccccc3)s2)c(O)c1C`, for which the growth was 79.1% in experiment [1]; 104% in [2]; 98% in experiment [3]; 105% in experiment [4]; 97.9% in experiment [5]; 69.7% in experiment [6]. Further, the growth was 85.8% in [7]; 81.9% in [8]; 79.9% in experiment [9]; 92.2% in experiment [10]; 104% in experiment [11]; 87.2% in experiment [12]. The growth is 95.6% in experiment [13]; 79.9% in experiment [14]; 129% in experiment [15]; 99.4% in experiment [16]; 91.7% in [17]; -20.4% (active) in [18]. Besides, the growth in experiment [19] was 9.73% (active).

On to `COc1cc(Cc2cc(OC)c(O)c(OC)c2)cc(OC)c1O`, for which the growth was 60.9% in [1]; 110% in experiment [2]; 82.2% in [3]; 102% in experiment [4]; 102% in [5]; 80.2% in [6]. Besides, the growth in experiment [7] is 101%; in [8] it was 94.9%; in experiment [9] it was 80.7%; in experiment [10], 82.4%; in experiment [11], 76.6%; in [12], 110%. Besides, the growth in experiment [13] was 97.7%; in experiment [14], 120%; in experiment [15] it was 107%; in experiment [16], 106%; in [17], 73.9%; in experiment [18], 88.6%. Moreover, the growth in experiment [19] was 74.9%.

As to `Cn1c2ccccc2c2c3c(c4c5cc(Br)ccc5n(C)c4c21)C(=O)N(O)C3=O`, the growth in experiment [1] was 21%; in experiment [2] it was 52.6%; in experiment [3] it was 38.9%; in experiment [4] it was 16%; in [5] it was 3.06% (active); in experiment [6] it was 47%. Further, the growth in experiment [7] was -35.4% (active); in [8] it was -4.53% (active); in [9] it was -77.9% (active); in experiment [10], 54.3%; in experiment [11] it was 56.3%; in experiment [12], 88.5%. In addition, the growth in [13] was -53.2% (active); in experiment [14] it was 2.59% (active); in experiment [15] it was 90.3%; in experiment [16], -23% (active); in experiment [17], -22.4% (active); in experiment [18], 103%. For the same compound, the growth was -22.2% (active) in experiment [20] and -21.4% (active) in [19].

As to `N#Cc1ccc(O)c(C2=NCC(c3ccc(-c4ccccc4)cc3)O2)c1` (stereo not given), the growth was 24.6% in experiment [1]; 18.1% in experiment [2]; 26.2% in experiment [3]; 18% in experiment [4]; 4.51% (active) in experiment [5]; 25.5% in experiment [6]. The growth in [7] is 3.96% (active); in experiment [8], -5.35% (active); in [9], 11.8%; in experiment [10], 23.7%; in [11], -4.74% (active); in experiment [12], 15.6%. Further, the growth in experiment [13] was 29.8%; in experiment [14], 1.37% (active); in experiment [15] it was 12.4%; in [16] it was 11.6%; in [17] it was 3.1% (active); in [18], 48.6%. Besides, the growth in [19] is 0.755% (active).

Turning to `C=C1C(=O)O[C@@H]2C3C(=C(C)CC[C@@H]12)CC1O[C@]13C` (stereo not given in full), the growth was 50.4% [6.75 µM] in [1]; 85.5% [6.75 µM] in [2]; 86.1% [6.75 µM] in experiment [3]; 92.8% [6.75 µM] in experiment [4]; 90.3% [6.75 µM] in experiment [5]; 85.2% [6.75 µM] in [6]. In addition, the growth in experiment [7] was 55.6% [6.75 µM]; in [8], 74.6% [6.75 µM]; in [9] it was 51.8% [6.75 µM]; in [10], 90.4% [6.75 µM]; in [11] it was 90.4% [6.75 µM]; in experiment [12], 91.5% [6.75 µM]. Further, the growth in experiment [13] is 86.6% [6.75 µM]; in [14], 54.5% [6.75 µM]; in experiment [15] it was 40.5% [6.75 µM]; in [16], 73.2% [6.75 µM]; in experiment [17], 90.1% [6.75 µM]; in experiment [18], 103% [6.75 µM]. For the same compound, the growth in [20] is 23.2% [6.75 µM]; in [19] it was 84% [6.75 µM].
